This passage reports Potency and activity (max response) results from PubChem BioAssay (NCATS).

The structures appear in SMILES notation. Records with an inconclusive call do not appear. A number with no mark means an inactive call. Calls of active or inactive are those of the source. Calls follow the shape of the dose curve; as a rule, active = well fitted curve in the direction sought with a large enough effect; inconclusive = small, poorly fitted or top-dose-only effect, or another doubt; inactive = no such curve, though single readings can be large; an effect the other way counts as inactive or inconclusive.

Test [1] can be described thus: Quantitative highthroughput screen to assess conditional lethalithy of P12 Ichikawa cells grown in Human Plasma-Like Medium with dialyzed fetal bovine serum (HPLM+ds) (AID 1963879). Also: nearly all actives have a fitted effect of over 35% in size. As to viability: series mostly up to about 46 µM. The note with it: Potency: viability. In outline:
(§1)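 Each medium arm—HPLM with 10% dialyzed FBS, or RPMI1640 with 5 mM glucose and 10% untreated or dialyzed FBS—was screened against an 11-point, 3-fold compound titration for 48 h at 37 °C, with CellTiter-Glo luminescence as endpoint.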

Test [2] is described as follows: Quantitative highthroughput screen to assess conditional lethalithy of P12 Ichikawa cells grown in RPMI1640 with untreated serum (RPMI+s) (AID 1963881). Also: nearly all actives have a fitted effect of over 35% in size.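 As to viability: series mostly up to about 46 µM; 100% = DMSO wells and 0% = empty wells without cells.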 The note with it: Potency: viability. In outline: as §1
Test [3] can be described thus: Quantitative highthroughput screen to assess conditional lethalithy of SEM cells grown in Human Plasma-Like Medium with dialyzed fetal bovine serum (HPLM+ds) (AID 1963882). Also: nearly all actives have a fitted effect of over 35% in size. As to viability: series mostly up to about 46 µM. The method, boiled down:
as §1

Test [4] in a line: Quantitative highthroughput screen to assess conditional lethalithy of SEM cells grown in RPMI1640 with unreated serum (RPMI+s) (AID 1963883). Also: nearly all actives have a fitted effect of over 35% in size.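 As to viability: 100% = DMSO wells and 0% = empty wells without cells.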 In outline:
as §1

Test [5] in a line: Quantitative highthroughput screen to assess conditional lethalithy of SEM cells grown in RPMI1640 with dialyzed fetal bovine serum (RPMI+ds) (AID 1963884). Also: nearly all actives have a fitted effect of over 35% in size.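 As to viability: series mostly up to about 46 µM; 100% = DMSO control wells and 0% = empty wells without cells.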 In outline: as §1
Test [6] is described as follows: Quantitative highthroughput screen to assess conditional lethalithy of P12 Ichikawa cells grown in RPMI1640 with dialyzed fetal bovine serum (RPMI+ds) (AID 1963880). Also: nearly all actives have a fitted effect of over 35% in size.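 As to viability: 100% = DMSO wells and 0% = empty wells on each plate.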 The note with it: Potency: P12-Ichikawa viability. In outline:
as §1

Test [7] can be described thus: Cellular viability qHTS for adrenocortical cancer (ACC) cell line NCI-H295R (AID 1963990). Also: nearly all actives have a fitted effect of over 60% in size. In outline: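 IC50 and maximal efficacy derive from four-parameter logistic modelling of titration curves, with reads scaled between DMSO-only wells (0%) and doxorubicin hydrochloride (100% inhibition). Compounds spanned up to 46 uM over 48 h.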
A short description of test [8]: Cellular viability qHTS for adrenocortical cancer (ACC) cell line SW-13 (AID 1963989). Also: nearly all actives have a fitted effect of over 65% in size.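 As to activity (max response): cells grown in serum-free medium with ITS supplement; % is scaled to controls: 0 for no effect and ±100 for the full control effect.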 The note with it: SW-13 ACC cells viability, CellTiter-Glo, 48 h; activity (max response): hits give low values. In outline:
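Luminescent ATP read-out (CellTiter-Glo, 20 min at room temperature) measured metabolically competent SW-13 cells after 48 h compound treatment. Final concentrations spanned up to 46 uM; bortezomib served as positive control.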
Potency is read from the fitted curve at half-maximal effect.

Turning to `CNc1nc(-c2ccc3c(N)n[nH]c3c2)cc(N2C[C@@H](C(=O)NC3CCCCC3)CC[C@@H]2C)n1`, the Potency in test [1] was 23.5 µM (active); in test [2], 16.6 µM (active); in test [3] it was 16.6 µM (active); in test [4], 16.6 µM (active); in test [5], 18.7 µM (active).

Consider `N#CC(=C(N)Sc1ccc(N)cc1)c1ccccc1C(F)(F)F`, for which the Potency entry in test [6] is “inactive”. Further, the Potency in test [2] was 2.96 µM (active).

For `C[N+](C)([O-])CCNc1ccc(NCC[N+](C)(C)[O-])c2c1C(=O)c1c(O)ccc(O)c1C2=O`, the Potency in test [1] is 1.66 µM (active); in test [2] it was 0.743 µM (active); in test [4], 0.296 µM (active); in test [5], 0.743 µM (active). Further, the Potency result in test [7] was “inactive”.

As for `OC[C@H]1O[C@@H](Oc2cc(O)cc(C=Cc3ccc(O)cc3)c2)[C@H](O)[C@@H](O)[C@H]1O`, the Potency result in test [1], in test [2], in test [3], in test [4] and in test [5] was “inactive” throughout.

Turning to `CON(C)C(=O)N1N=C(c2cc(F)ccc2F)S[C@]1(CCCN)c1ccccc1`, the Potency result in test [6], in test [2], in test [3] and in test [4] was “inactive” in each case.

In the case of `C[C@@H](Oc1cc(-c2cnn(C3CCNCC3)c2)cnc1N)c1c(Cl)ccc(F)c1Cl`, the Potency in test [6] is 18.7 µM (active); in test [2] it was 16.6 µM (active); in test [4], 9.35 µM (active); in test [8], 3.55 µM (active); in test [7], 3.16 µM (active).

For the compound `COc1cc2nc(N(C)CCCNC(=O)C3CCCO3)nc(N)c2cc1OC` (configuration not stated), the Potency result in test [6], in test [2], in test [3], in test [4], in test [5] and in test [7] was “inactive” in each case. For the same compound, in test [8], the activity (max response) is -10.5%.

Consider `O=c1[nH]c(=O)n([C@H]2C[C@@H](O)[C@@H](CO)O2)cc1C(F)(F)F`, for which the Potency is 1.18 µM (active) in test [1], 9.35 µM (active) in test [4] and 1.87 µM (active) in test [5].

For `CNC(=O)c1ccc(Nc2cc(Nc3ccccc3S(=O)(=O)C(C)C)c3cc[nH]c3n2)nc1`, the Potency in test [1] is 2.35 µM (active); in test [2], 1.87 µM (active); in test [5] it was 1.05 µM (active).

With `CON=C(C(=O)N[C@@H]1C(=O)N2C(C(=O)OCOC(=O)C(C)(C)C)=C(C=Cc3scnc3C)CS[C@H]12)c1csc(N)n1`, the Potency in test [6] was 16.6 µM (active); in test [2], 14.8 µM (active); in test [4], 9.35 µM (active). Further, the Potency result in test [3] was “inactive”.

Consider `NC(=O)c1cnc(N[C@@H]2CCCC[C@@H]2N)nc1Nc1cccc(-n2nccn2)c1`, for which, in test [6], the Potency entry was “inactive”. In addition, the Potency was 11.7 µM (active) in test [3] and 25.1 µM (active) in test [7].

As for `O=C(Cc1cccc(OC(F)(F)F)c1)Nc1ccc(CCCCc2nnc(NC(=O)Cc3ccccn3)s2)nn1`, the Potency entry in test [1] and in test [7] was “inactive” throughout. The Potency in test [3] was 0.0524 µM (active).

Consider `O=C(Nc1ccccc1)Nc1ccc(-c2ccc(C(=O)[C@H]3CCC[C@H]3C(=O)O)cc2)cc1`, for which the Potency result in test [1], in test [2], in test [3] and in test [4] was “inactive” in each case.

Take `COc1cc2c(cc1O)CCC1C2CC[C@@]2(C)C1CC[C@@H]2O` (some centres not stated): the Potency in test [1] is 1.87 µM (active); in test [2], 2.64 µM (active).

Take `O=c1[nH]c(=O)n([C@H]2C[C@@H](O)[C@@H](CO)O2)cc1F`: the Potency is 0.0833 µM (active) in test [1], 0.0743 µM (active) in test [6], 0.0235 µM (active) in test [3] and 2.35 µM (active) in test [4].

On to `CC[C@H](CC[C@@H](C)[C@H]1CC[C@H]2[C@@H]3CC=C4C[C@@H](O)CC[C@]4(C)[C@@H]3CC[C@]12C)C(C)C`, for which the Potency result in test [6], in test [3] and in test [5] was “inactive” in each case.
